Sampled rows, rich in hits. Any-hit rate of the full collection: about 10%.
GPT2 inh: blocks human glutamate pyruvate transaminase 2; Q8TD30; Recombinant GPT2, coupled pyruvate oxidase/HRP Amplex Red fluorescence; Potency, µM (titrated, usually from 57.7 µM), most hits filed as inhibitors; 100,000 tested, 0.25% active; note: nearly all actives have a fitted effect of over 60% in size
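Fluorescence of coupled pyruvate oxidase/HRP/Amplex Red system (50uM Amplex, 30 min, dark) reports pyruvate formed by GPT2. Enzyme reaction: 10ng/uL GPT2, 2mM L-alanine, 250uM a-KG, 30 min room temperature, pH 7.5; 50uM AOA control.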
hNpr1 antagonist: human Npr1 receptor antagonism. P16066. HEK293 hNpr1 GloSensor cGMP, ANP-stimulated luminescence. Potency, µM (doses to about 46.3 µM), hits mostly inhibitors. 76,000 tested, 1.6% active; calls by dose curve; note: nearly all actives have a fitted effect of over 60% in size
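HEK293 cells stably expressing human Npr1 and cGMP GloSensor pGS-40F, loaded 2 h with 2% GloSensor reagent, given compound 30 min at room temperature. Luminescence read before and 20 min after 0.1 nM hNppA.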
FLuc inh: inhibitors of firefly (Photinus pyralis) luciferase; 76,000 tested, 2.5% active; Potency, µM (doses to about 115 µM), most hits filed as inhibitors; purified P. pyralis luciferase, luminescence, biochemical; P08659; note: nearly all actives have a fitted effect of over 65% in size
Target sequence (P08659 whole entry, looked up): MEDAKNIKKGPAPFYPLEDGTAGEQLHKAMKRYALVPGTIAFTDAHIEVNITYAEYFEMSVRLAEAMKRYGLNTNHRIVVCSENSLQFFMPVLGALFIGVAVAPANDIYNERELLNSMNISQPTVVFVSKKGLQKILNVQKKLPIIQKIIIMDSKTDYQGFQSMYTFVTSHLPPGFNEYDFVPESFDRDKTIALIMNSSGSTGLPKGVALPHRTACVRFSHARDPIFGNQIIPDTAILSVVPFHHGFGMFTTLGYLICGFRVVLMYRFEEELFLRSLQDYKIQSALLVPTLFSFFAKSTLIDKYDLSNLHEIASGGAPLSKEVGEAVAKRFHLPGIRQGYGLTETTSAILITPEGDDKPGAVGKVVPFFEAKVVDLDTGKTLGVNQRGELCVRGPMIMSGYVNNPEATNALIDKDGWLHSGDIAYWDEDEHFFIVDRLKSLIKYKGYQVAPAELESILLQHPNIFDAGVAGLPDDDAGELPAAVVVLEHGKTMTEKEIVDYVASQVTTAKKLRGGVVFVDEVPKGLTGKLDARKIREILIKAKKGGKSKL
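Purified P. pyralis luciferase (10nM final) in 50mM Tris acetate pH 7.5, 10mM Mg acetate, 0.01% Tween-20, 0.05% BSA with 10uM D-luciferin and 10uM ATP. Compounds titrated qHTS. Luminescence imaged on CCD.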
HEK cytotox: HEK 293 cell cytotoxicity; 94,000 tested, 6.6% active; Potency, µM (titrated, usually from 115 µM), actives largely listed as inhibitors; AID 1345083; HEK 293 viability, ATP luminescence (CellTiter-Glo), 48-72 h; note: nearly all actives have a fitted effect of over 60% in size
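HEK 293 cells seeded at 250 cells/well were exposed to compound for 48 or 72 hr at 37 degree Celsius. Viability taken as ATP content by CellTiter-Glo luminescence.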
NIH3T3 tox: cytotoxic compounds in NIH 3T3 cells | NIH 3T3 viability, CellTiter-Glo ATP luminescence, 48-72 h | Potency, µM (top dose mostly 96.7 µM), hits mostly inhibitors | 94,000 tested, 4.3% active; note: nearly all actives have a fitted effect of over 55% in size
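Luminescent ATP readout (CellTiter-Glo, 10 min RT) after 48 or 72 hr compound exposure of NIH 3T3 cells seeded at 400 cells/well in 1536-well format; quantitative HTS.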
Large screens that a line does not name were inactive. Unless noted, calls come from the whole dose curve; as a rule, active = well fitted curve in the direction sought with a large enough effect; inconclusive = small, poorly fitted or top-dose-only effect, or another doubt; inactive = no such curve, though single readings can be large; an effect the other way counts as inactive or inconclusive.

Cn1c([C@H]2CCN(Cc3ccccc3)C2)nc2ccccc21	HEK cytotox inconclusive, NIH3T3 tox inconclusive
CC(C)(Oc1nn(Cc2cccc(Cl)c2)c2ccccc12)C(=O)NCCCn1ccnc1	hNpr1 antagonist inconclusive, HEK cytotox 50µM, NIH3T3 tox 32µM
NS(=O)(=O)c1ccc(C(=O)NCc2cnn(Cc3ccccc3)c2)cc1	HEK cytotox inconclusive
CC(C)n1cc(CN2CCCC23CCN(c2ccc(C(F)(F)F)cn2)CC3)cn1	hNpr1 antagonist inconclusive, HEK cytotox inconclusive, NIH3T3 tox inconclusive
O=S(=O)(c1cccc2ccccc12)N1CCCC(CO)(Cc2cccc(Cl)c2)C1 (centres undefined)	HEK cytotox inconclusive, NIH3T3 tox 44.7µM
COc1ccc(-c2ccc3c(n2)CN(C)C(=O)CO3)cc1	GPT2 inh inconclusive, hNpr1 antagonist inconclusive, FLuc inh inconclusive, HEK cytotox inconclusive, NIH3T3 tox 100µM
CC(C)CCN1CC[C@H](c2nc3ccccc3[nH]2)C1	FLuc inh 35.5µM, HEK cytotox inconclusive
COc1ccc(C(=O)N2CCC(N3C(=O)c4c(c(C)nn4-c4ccccc4)C3C3CC3)C2)cc1 (centres undefined)	HEK cytotox 45µM, NIH3T3 tox inconclusive (no result: GPT2 inh, hNpr1 antagonist, FLuc inh)
c1ccc(Nc2cc3c(cn2)CN(Cc2ccccn2)CCN3)cc1	HEK cytotox inconclusive, NIH3T3 tox inconclusive
O=C(c1cc2n(n1)CC(c1ccc(Cl)cc1)OC2)N1CCc2ccccc2C1 (centres undefined)	none
CCNC(=O)N1CCOc2ccc(CCC(=O)NC3CCS(=O)(=O)C3)cc2C1 (centres undefined)	none
CCN1CCC(N2CCC3(CC2)NCCc2c3[nH]c3ccc(OC)cc23)CC1	HEK cytotox 32µM, NIH3T3 tox 32µM
COc1ccc(-c2noc([C@@H]3C[C@H](NCc4ccc(F)cc4)CN3C)n2)cc1	FLuc inh 63µM, HEK cytotox 100µM, NIH3T3 tox inconclusive
O=C(Nc1ccc(F)cc1)c1cccn2cncc12	FLuc inh 44.7µM, HEK cytotox inconclusive
CC(=O)N1CC(N2C(=O)c3c(c(C)nn3-c3ccccc3)C2C(C)C)C1 (centres undefined)	none (no result: GPT2 inh, hNpr1 antagonist, FLuc inh)
COc1cccc(Nc2cc3c(cn2)CN(Cc2ccncc2)CCN3)c1	FLuc inh inconclusive, HEK cytotox inconclusive, NIH3T3 tox inconclusive
CC(C)CN1CCN(c2nc(CCN)nc3ccccc23)CC1CCO (centres undefined)	none
Cc1noc(C2CCCCCN2C(=O)COc2ccccc2)n1 (centres undefined)	none (no result: hNpr1 antagonist, FLuc inh)
O=C1NCCC[C@@H]1NC(=O)[C@H]1CN(C(=O)c2cccc(F)c2)CCN1C(=O)c1cccs1	none
CCNC(=O)C12CCCC=C1N(C1CCCC1)C(=O)CC2 (centres undefined)	FLuc inh 40µM
Cc1ncsc1CN1CCC(Cc2ncc(C)n2CC2CC2)C1 (centres undefined)	none
O=C(c1ccccc1F)N1CCn2c(nnc2-c2ccccc2)C1	none
Cc1ccccc1C(=O)N1CCC(N2C(=O)c3c(c(C)nn3-c3ccccc3)C2C(C)C)C1 (centres undefined)	HEK cytotox 40µM, NIH3T3 tox inconclusive (no result: GPT2 inh, hNpr1 antagonist, FLuc inh)
CSc1cccc(NC(=O)C2CCN(C(=O)c3ncn4c3COC(c3ccc(F)cc3)C4)CC2)c1 (centres undefined)	hNpr1 antagonist inconclusive, FLuc inh inconclusive
COc1ccccc1CC(=O)N1CCC2(CC1)NC(=O)N(Cc1ccccc1)C2=O	none
COc1cccc(C(=O)N2CCC(N3C(=O)c4c(c(C)nn4-c4ccccc4)C3C)CC2)c1 (centres undefined)	HEK cytotox 40µM, NIH3T3 tox inconclusive (no result: GPT2 inh, hNpr1 antagonist, FLuc inh)
Cc1nn(-c2ccccc2)c2c1C(C(C)C)N(C1CCN(C(=O)c3ccc(C(F)(F)F)cc3)CC1)C2=O (centres undefined)	none (no result: GPT2 inh, hNpr1 antagonist, FLuc inh)
CCOc1ccc(NC(=O)Cn2c(-c3cccc(Cl)c3)nc(C)c(CCO)c2=O)cc1	HEK cytotox inconclusive, NIH3T3 tox 31.6µM
CCN(CC)Cc1nc(C2(O)CCN(Cc3ccccc3C(F)(F)F)CC2)cs1	HEK cytotox 89.1µM, NIH3T3 tox inconclusive
COC(=O)[C@@H]1Cc2ncn(Cc3ccc(Cl)cc3)c2CN1C(=O)c1ccccc1	none
COc1cccc(CCC2CCCN(C(=O)c3ccoc3C)C2)c1 (centres undefined)	HEK cytotox 31.6µM, NIH3T3 tox inconclusive
c1ccc(N2CCN(c3cc4c(cn3)CN(Cc3ccncc3)CCN4)CC2)nc1	hNpr1 antagonist inconclusive, HEK cytotox 79.4µM
O[C@@H]1CC(CNCc2ccc(F)cc2)(COc2cccnc2)C[C@@H]1O (some centres undefined)	GPT2 inh inconclusive
CCCOC(=O)C1=CN(Cc2ccccc2)S(=O)(=O)N=C1C	HEK cytotox inconclusive
O=C(C1CCN(Cc2ccccc2-c2ccccc2F)CC1)N1CCC(Cc2ccccc2)CC1	HEK cytotox 35.5µM, NIH3T3 tox 35.5µM (no result: GPT2 inh, hNpr1 antagonist, FLuc inh)
CS(=O)(=O)N1CCCN(C(=O)Cc2ccc(OC(F)(F)F)cc2)c2ccccc21	HEK cytotox inconclusive, NIH3T3 tox inconclusive
CC(=O)c1cc(CN2CCC(c3[nH]ncc3-c3ccccc3C)CC2)n(C)c1	HEK cytotox inconclusive, NIH3T3 tox inconclusive
O=C(NC1CCCN(c2cc(-c3ccccc3)[nH]n2)C1)c1ccc2cc[nH]c2c1 (centres undefined)	GPT2 inh inconclusive, hNpr1 antagonist inconclusive, FLuc inh 14µM, HEK cytotox inconclusive, NIH3T3 tox inconclusive
CNC(=O)N1CCC(C2CCN(S(=O)(=O)c3ccc4c(c3)CCC4)C2)CC1 (centres undefined)	HEK cytotox inconclusive, NIH3T3 tox inconclusive
CC1=C[C@@H](CNCCN2CCOCC2)[C@H](C(C)C)C[C@H]1Cc1nnc(-c2ccc(C)cc2)o1	HEK cytotox 40µM, NIH3T3 tox 35µM
CC1(c2ccccc2)N(Cc2ccccc2)C(=O)OC12CCN(C(=O)COc1ccccc1)CC2 (centres undefined)	HEK cytotox inconclusive, NIH3T3 tox 28.2µM
Cc1ccc(C2Cn3nnc(C(=O)N4CCC(C(=O)Nc5cccc(Cl)c5)CC4)c3CO2)cc1 (centres undefined)	FLuc inh 28.2µM, HEK cytotox 39.8µM, NIH3T3 tox inconclusive
CC1=C[C@@H](CNc2ccccn2)[C@H](C(C)C)C[C@H]1Cc1nnc(-c2cncn2C)o1	HEK cytotox 63µM, NIH3T3 tox inconclusive
CNc1cc(C2CC(NC(=O)COc3ccc(Cl)cc3C)C2)nc(N)n1 (centres undefined)	HEK cytotox 17.8µM, NIH3T3 tox 39.8µM
Cc1c(-c2ccccc2F)[nH]c2ccc(CNC(=O)CCC3=NNC(=O)CC3)cc12	FLuc inh inconclusive, HEK cytotox inconclusive, NIH3T3 tox inconclusive
O=C(Nc1cccnc1)[C@@H]1C[C@@H](c2ccc(F)cc2)N([S+](=O)([O-])c2cccnc2)C1	HEK cytotox inconclusive, NIH3T3 tox inconclusive
FC(F)(F)c1ccc(CN2CCNc3cc(Nc4ccccc4)ncc3C2)cc1	hNpr1 antagonist inconclusive, FLuc inh inconclusive, HEK cytotox 44.7µM, NIH3T3 tox 25.1µM

Screening results (PubChem BioAssay)
